Source: PubChem BioAssay AID623868 (Vanderbilt High Throughput Screening Facility, 2012)
Out of some 2,100 compounds screened, about 760 (36%) were called active.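 How the source made its calls: active means thallium-flux fluorescence traces judged by eye to show enhanced or reduced glutamate response, manual score 1 or -1, so both directions (some results past the limit were not filed as active); inactive means the rest, including fluorescent or raised-baseline compounds.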 Not all results are given here.

experiment: non-GIRK thallium flux modulation in mGlu8 cells, confirmation, counter-screen for GIRK activator project, cell-based, HEK-293 rmGlu8, no GIRK (AID 623868); details: thallium flux fluorescence, at 10 µM, actives lie on both sides, codes: 1 enhancer, -1 blocker, 0 none, thallium stimulus containing EC20 glutamate;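 further: extra codes mark interference with 3 for fluorescent and 4 for baseline rise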

SMILES | manual score
CC1Cc2ccccc2N1C(=S)NC(=O)c1ccc(Cl)cc1Cl (stereo unspecified) | 1 (active)
O=C(COc1ccc(Cl)cc1Cl)NC(=S)N1CCCc2ccccc21 | 1 (active)
COc1ccccc1/C=C/C=N\N1CCN(Cc2ccccc2Cl)CC1 | 0 (inactive)
CCOC(=O)CSc1nnc(-c2ccccc2OC)o1 | -1 (active)
NS(=O)(=O)c1ccc(S(=O)(=O)N2CCCC2)cc1 | 0 (inactive)
CC(C)CC(=O)CN1C(=O)C2(OCCO2)c2ccccc21 | 0 (inactive)
CCN1CCN(c2ccc(NC(=O)CCc3c(C)nc4c(-c5ccccc5)c(C)nn4c3C)cc2)CC1 | 0 (inactive)
COc1ccc(C2C(C(N)=O)=C(C)Nc3nc(-c4cccc(Cl)c4)nn32)cc1OC (stereo unspecified) | 0 (inactive)
C=C(C)CNC(=S)Nc1nc2c(cc1C(=O)OCC)CCCC2 | 1 (active)
COC(=O)c1ccc(CSc2ccc3nnc(-c4ccccc4)n3n2)o1 | -1 (active)
Cc1ccccc1NC(=S)NNC(=O)c1csc2c1CCC(C)C2 (stereo unspecified) | 1 (active)
CNC(=S)N/N=C(\C)c1ccc(C)c(C)c1 | 0.5 (inactive)
CCCCN(CCCC)C(=S)N/N=C/c1c(C)[nH]n(-c2ccccc2)c1=O | 1 (active)
O=C(COC(=O)C1CC(=O)N(Cc2ccccc2)C1)Nc1ccc2c(c1)OCO2 (stereo unspecified) | 0 (inactive)
Cc1cccc(C)c1NC(=O)C(NC(=O)c1ccccn1)c1ccc([N+](=O)[O-])cc1 (stereo unspecified) | 0 (inactive)
COc1cccc2sc(Nc3nc(-c4ccccn4)cs3)nc12 | 1 (active)
O=C(CSc1cccc2cccc(Cl)c12)NCc1cccs1 | 0 (inactive)
S=C(NN=C1C2CC3CC(C2)CC1C3)Nc1ccccc1 | 1 (active)
COC(=O)c1nc(NC(C)=O)n[nH]1 | 0 (inactive)
S=c1[nH]c2cc(Cl)ccc2s1 | 1 (active)
O=C(COC(=O)CCC1CCCC1)Nc1nc2c(F)c(F)c(F)cc2s1 | 0 (inactive)
COc1ccccc1C(c1nnnn1CCc1ccccc1)N1CCCCCC1 (stereo unspecified) | 0 (inactive)

SMILES | manual score
O=S(=O)(c1ccc(Cl)c(F)c1)N1CCC(c2nc(-c3ccncc3)no2)CC1 | 0 (inactive)
Cc1ccc(C(=O)Nc2cnc3ccccn3c2=O)cc1 | 0 (inactive)
CCCCN(Cc1ccccc1)S(=O)(=O)c1ccc2[nH]c(=O)oc2c1 | 0 (inactive)
S=C1CCSc2ccc(Cl)cc2N1 | 1 (active)
CC(C)C(C)(C#N)NC(=O)CSc1ncnc2sc(-c3ccccc3)cc12 (stereo unspecified) | 0 (inactive)
CCC(C)NC(=O)CN1C(=O)CC(C)(C)S(=O)(=O)c2ccccc21 (stereo unspecified) | 0 (inactive)
O=C(NC(Nc1nc2ccc([N+](=O)[O-])cc2s1)(C(F)(F)F)C(F)(F)F)c1ccccc1Cl | 1 (active)
CC(=O)Nc1ccc(S(=O)(=O)NC(C(=O)O)C2=CCC=CC2)cc1 (stereo unspecified) | 0 (inactive)
Cc1cc(C(=O)CSc2n[nH]c(N)n2)c(C)n1-c1cc(F)ccc1F | 0 (inactive)
O=C(NC(=S)Nc1ccc(Cl)cn1)c1cccs1 | 1 (active)
Cc1cc(C)c2[nH]c(=S)cc(C)c2c1 | 1 (active)
Cc1cccc2cc(/C=C3\N=C(c4ccccc4)OC3=O)c(N3CCOCC3)nc12 | 3 (inactive)
CC1(C)CC(c2nc(-c3ccc(Br)cc3)cs2)CCS1 (stereo unspecified) | 0 (inactive)
CN=C1S/C(=C\c2cc(C)n(-c3ccccc3F)c2C)C(=O)N1C | 0 (inactive)
CN=C1SC(C(=O)O)CC(=O)N1C (stereo unspecified) | 0 (inactive)
COc1ccc(/C=C2\C(=O)NC(=S)N2C(=O)c2ccc(F)cc2)cc1 | 1 (active)
O=C(N1CCCCC1)N1CCN(C(=O)N(c2ccccc2)c2ccccc2)CC1 | 0 (inactive)
Cc1ccc(N=Cc2cc3c(cc2O)OC(N)=C(C#N)C3c2ccccc2)cc1 (stereo unspecified) | -1 (active)
Cc1cc(Cl)ccc1OCC(=O)Nc1ccccc1N1CCOCC1 | 0 (inactive)
O=C(NNS(=O)(=O)c1ccccc1F)c1cccc(S(=O)(=O)N2CCOCC2)c1 | 0 (inactive)
Cc1onc(-c2c(F)cccc2Cl)c1C(=O)OCn1nnc2ccccc2c1=O | 0 (inactive)
CCOc1ccc(C(=O)NC(=S)N(Cc2ccccc2)Cc2ccccc2)cc1 | 1 (active)

SMILES | manual score
COc1ccc(-c2nnc(NC(=O)c3ccc(S(=O)(=O)N4COCC4(C)C)cc3)o2)cc1 | 1 (active)
Cc1cccc(C(=O)CC(=O)c2cc(Cl)ccc2O)c1 | 0.5 (inactive)
CN(C)S(=O)(=O)c1ccc(C(=O)Nc2nnc(-c3ccc4c(c3)CCCC4)o2)cc1 | 0 (inactive)
CCCc1cc(-c2n[nH]c(=S)n2C(C)c2ccccc2)cs1 (stereo unspecified) | 0 (inactive)
Cc1ccccc1CNC(=O)Nc1cccs1 | 0 (inactive)
Cc1cccc(S(=O)(=O)Nc2cccc3c2C(=O)c2ccccc2-3)c1 | 1 (active)
C=CCn1c(-c2cccs2)nc2ccccc21 | 0 (inactive)
CCCCOC(=O)Nc1ccc(C(=O)OCCC)cc1 | 0 (inactive)
CCC(/C=N/NC(=O)C1COc2ccccc2O1)CC (stereo unspecified) | 0 (inactive)
COc1cc(C)ccc1OCCOc1cc(C)ccc1Cl | 0 (inactive)
Cc1ccc(C(=O)NNC(=S)NC(=O)c2ccc(Cl)cc2)cc1 | 1 (active)
COC(=O)C1=NN(c2ccccc2)C2C(=O)N(c3ccccc3OC)C(=O)C12 (stereo unspecified) | 0 (inactive)
Cc1ccccc1C(=O)NNC(=S)NC(=O)c1ccccc1 | 1 (active)
O=C(C1CCC(Cn2c(=S)[nH]c3ccccc3c2=O)CC1)N1CCN(c2ccccc2)CC1 (stereo unspecified) | 0 (inactive)
Oc1[nH]c2ccccc2c1N=NC(=S)NCC1CCCO1 (stereo unspecified) | 1 (active)
COC(=O)C1=NN(C(=O)c2ccc(C)cc2)C(O)(c2ccc(Cl)cc2)C1 (stereo unspecified) | 1 (active)
CC(c1ccc(F)cc1)n1c(-c2ccc3ccccc3n2)n[nH]c1=S (stereo unspecified) | 1 (active)
Cc1c(Cl)cccc1NC(=S)/C(=C(\[O-])c1ccc(Cl)s1)[n+]1ccccc1 | 0 (inactive)
OC(CNCC1CCCO1)Cn1c2ccc(Br)cc2c2cc(Br)ccc21 (stereo unspecified) | 0 (inactive)
O=C(Nc1cccs1)Nc1c(F)c(F)c(F)c(F)c1F | 0 (inactive)
Cc1cccc(CSc2cccc3cccnc23)c1 | 1 (active)
CC(C)(C)c1nnc(N/N=C/c2ccccc2)n(N)c1=O | 0 (inactive)

SMILES | manual score
O=C(O/N=C\c1ccc(N2CCCCC2)c([N+](=O)[O-])c1)c1c(F)cccc1F | 0 (inactive)
CCOC(=O)c1ccc(NC(=O)N2CCN(Cc3cccc(F)c3)CC2)cc1 | 0 (inactive)
CCn1c2ccccc2c2cc(/C=N/n3cn[nH]c3=S)ccc21 | 1 (active)
CCOc1ccccc1Nc1nnc(Cc2ccccc2Cl)c(=O)[nH]1 | 0 (inactive)
Cc1ccccc1NC(=S)c1nc2ccccc2[nH]1 | 1 (active)
CC(C)Oc1ccccc1C1Nc2ccccc2C(=O)N1c1ccc2c(c1)OCCO2 (stereo unspecified) | 0 (inactive)
O=C(Nc1nnc(-c2ccccc2Cl)o1)c1ccc(S(=O)(=O)N2CCCCCC2)cc1 | 1 (active)
Fc1cc(F)c2nc(Nc3nc4c(F)cccc4s3)sc2c1 | 1 (active)
O=C(CC(=O)c1ccccc1O)c1ccc(F)cc1 | 1 (active)
COc1ccc(-c2cc(C(F)(F)F)c3c(n2)sc2c(O)cc(=O)[nH]c23)c(OC)c1 | 0 (inactive)
FC(F)(F)c1ccc2nnc(-c3c(Cl)cccc3Cl)n2c1 | 0 (inactive)
CCCn1c(=N)n(CCOc2ccc(OC)cc2)c2ccccc21 | 0 (inactive)
CCCCn1c(SC(C)C(N)=O)nc2cc(C(=O)OC)ccc2c1=O (stereo unspecified) | 1 (active)
Clc1ccccc1-c1nnc2sc(CCc3ccccc3)nn12 | 0 (inactive)
C/C(N)=C(/C#N)C(=O)CSc1nc2cc(Cl)ccc2c(=O)n1-c1ccc(C)cc1 | 1 (active)
COc1ccccc1C(=O)NNC(=S)NC(=O)c1sc2ccccc2c1Cl | 1 (active)
Cc1ccc(C(=O)CC(=O)c2cc(Cl)ccc2O)cc1 | 0 (inactive)
Cc1cccc(C)c1NC(=S)NC(=O)CCc1ccccc1 | 1 (active)
Cc1onc(-c2ccccc2)c1C(=O)NNC(=S)NC(=O)c1ccc(Br)cc1 | 1 (active)
COc1cccc(NC(=O)CSc2nc(N)cc(N)n2)c1 | 0 (inactive)
O=C(Cc1csc(Nc2nc(=S)[nH]c3ccccc23)n1)NCc1ccccc1Cl | 0 (inactive)
CCOC(=O)C1(C(C)(C)CC)CC(CSc2nc3ccccc3[nH]2)OC1=O (stereo unspecified) | 0 (inactive)

SMILES | manual score
O=c1c2c3c(sc2nc2n1CCCCC2)CCCCC3 | 0 (inactive)
COc1ccc(CNCCC(c2ccc(F)cc2)c2ccc(OC)cc2)cc1 (stereo unspecified) | 0 (inactive)
O=C(OCCN1C(=O)c2cccc3c(N4CCOCC4)ccc(c23)C1=O)c1cccc(Cl)c1 | 3 (inactive)
C=CCN(CC=C)C(=S)NC(=O)c1ccc(-c2ccccc2)cc1 | 1 (active)
CSC1=NSC2=NC(=O)/C(=C/c3coc4ccccc4c3=O)C(=N)N12 | 3 (inactive)
Cc1cc(C(=O)OCC(=O)Nc2ccc(F)cc2)c(C)o1 | 0 (inactive)
COc1ccc(N(CC(=O)NC2CCCC2)C(=O)Cn2nnc(-c3ccc(C)cc3)n2)cc1 | 0 (inactive)
Cn1c(-c2ccc(-c3ccccc3)cc2)c[nH]c1=S | 0 (inactive)
CC(Oc1ccc(Cl)cc1)C(=O)N/N=C/c1ccsc1 (stereo unspecified) | 0 (inactive)
COC(=O)c1c(NS(=O)(=O)Cc2ccccc2)sc2c1CCCC2 | 1 (active)
CC1CCN(c2ncccc2C(=O)O)CC1 | 0 (inactive)
Cc1ccc(Nc2n[nH]c(C)c2[N+](=O)[O-])cc1C | 0 (inactive)
C/C(=N\NC(=S)Nc1ccc(F)cc1)c1ccc2c(c1)OCCO2 | 1 (active)
COc1ccc(C(=O)N/N=C/c2ccc3cccc(OCc4ccccc4)c3n2)cc1 | 1 (active)
CC(C)n1c(CCC(=O)O)ccc1-c1ccccc1 | 0 (inactive)
CCOc1ccccc1NC(=O)CSc1nnc(-c2ccco2)n1Cc1ccco1 | -1 (active)
COc1cccc(NC(=O)CC2COc3ccccc3O2)c1 (stereo unspecified) | 0 (inactive)
O=C1CC(C(F)(F)C(F)(F)C(F)(F)F)=Nc2ccccc2N1 | 0 (inactive)
